Source: PubChem BioAssay
Only some compounds are listed: those with a hit (about 12% of all), similar ones and a draw of the others.
JMJD2A Tudor: JMJD2A Tudor domain (human) inhibition; hit rate 4.4% among 390,000; AID 504339; Potency, µM (titrated, usually from 114 µM), inactives show at the highest dose activity change, negative = inhibition, actives largely listed as inhibitors; AlphaScreen JMJD2A-Tudor / H3K4me3 peptide binding; note: % is set by controls: 0 for no effect and ±100 for the full control effect; nearly all actives have a fitted effect of over 50% in size
Sfp inh: Sfp phosphopantetheinyl transferase inhibition; Q9F4F7; Biochemical Sfp PPTase activity, qHTS; Potency, µM, inactives show largest response in the series, negative = inhibition, most hits filed as inhibitors; hit rate 3.5% among 310,000; AID 1490;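 note: the enzyme is Sfp with the accession as filed and its product quenches rhodamine fluorescence; 0% = enzyme reaction without inhibitor and -100% = no enzyme wells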
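Buffer: 50 mM Hepes-Na pH 7.6, 10 mM MgCl2, 0.01% Nonidet P-40, 0.01% BSA. Enzyme 15 nM, pre-exposed to compound 15 min; substrates then added and fluorescence change tracked over 30 min.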
G9a block: G9a (human) methyltransferase inhibition | Q96KQ7 | G9a H3K9 monomethylation, AlphaScreen, 2 h | Potency, µM (top dose mostly 102 µM), for the others: top-dose activity, negative = inhibition, usual class: inhibitors | hit rate 8.8% among 350,000 | AID 504332; note: % is set by controls: 0 for no effect and ±100 for the full control effect; nearly all actives have a fitted effect of over 75% in size
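Step 1: enzyme (final 20 nM) with compound, 15 min RT. Step 2: substrate peptide 500 nM and SAM 20 uM, 2 h RT. Step 3: anti-H3K9me1 antibody and AlphaScreen beads, 10 min, then plate read.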
HP1b chromo inh: HP1-beta chromodomain-methylated histone interaction inhibition. P83916. AlphaScreen HP1-beta / biotin-H3K9me3 peptide binding. Potency, µM (doses to about 114 µM), inactives show top-dose activity change, negative = inhibition, most hits filed as inhibitors. hit rate 0.56% among 390,000. AID 540317; note: nearly all actives have a fitted effect of over 70% in size
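AlphaScreen: HP1-beta (50 nM) preformed 30 min with biotin-H3(1-18)K9me3 peptide (50 nM) in PBS pH 7.4, 0.01% Tween-20. Compound added for 30 min at RT, then streptavidin donor/nickel chelate acceptor beads (10 ug/mL) for 30 min.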
L3MBTL1 block: blocks human L3MBTL1; AID 485360; hit rate 0.66% among 230,000; Potency, µM (top dose mostly 57.1 µM), for inactives: top-dose activity, negative = inhibition, hits mostly inhibitors; Q9Y468; AlphaScreen L3MBTL1–H3K9me1 peptide binding; note: % is set by controls: 0 for no effect and ±100 for the full control effect; nearly all actives have a fitted effect of over 60% in size
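L3MBTL1 50 nM + b-AHA-H3(1-15)K9me1 75 nM, 30 min RT; compound added, 30 min RT; streptavidin donor/Ni-chelate acceptor beads 10 ug/mL each final, 30 min RT dark; AlphaScreen read.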
BAZ2B inh: BAZ2B (human) inhibition; Potency, µM (highest dose often 114 µM), inactives show top-dose activity change, negative = inhibition, actives largely listed as inhibitors; AID 504333; Q9UIF8; AlphaScreen BAZ2B-H3K14Ac peptide displacement; hit rate 4.4% among 360,000; note: % is set by controls: 0 for no effect and ±100 for the full control effect; nearly all actives have a fitted effect of over 60% in size
Target sequence (Q9UIF8 whole entry, looked up): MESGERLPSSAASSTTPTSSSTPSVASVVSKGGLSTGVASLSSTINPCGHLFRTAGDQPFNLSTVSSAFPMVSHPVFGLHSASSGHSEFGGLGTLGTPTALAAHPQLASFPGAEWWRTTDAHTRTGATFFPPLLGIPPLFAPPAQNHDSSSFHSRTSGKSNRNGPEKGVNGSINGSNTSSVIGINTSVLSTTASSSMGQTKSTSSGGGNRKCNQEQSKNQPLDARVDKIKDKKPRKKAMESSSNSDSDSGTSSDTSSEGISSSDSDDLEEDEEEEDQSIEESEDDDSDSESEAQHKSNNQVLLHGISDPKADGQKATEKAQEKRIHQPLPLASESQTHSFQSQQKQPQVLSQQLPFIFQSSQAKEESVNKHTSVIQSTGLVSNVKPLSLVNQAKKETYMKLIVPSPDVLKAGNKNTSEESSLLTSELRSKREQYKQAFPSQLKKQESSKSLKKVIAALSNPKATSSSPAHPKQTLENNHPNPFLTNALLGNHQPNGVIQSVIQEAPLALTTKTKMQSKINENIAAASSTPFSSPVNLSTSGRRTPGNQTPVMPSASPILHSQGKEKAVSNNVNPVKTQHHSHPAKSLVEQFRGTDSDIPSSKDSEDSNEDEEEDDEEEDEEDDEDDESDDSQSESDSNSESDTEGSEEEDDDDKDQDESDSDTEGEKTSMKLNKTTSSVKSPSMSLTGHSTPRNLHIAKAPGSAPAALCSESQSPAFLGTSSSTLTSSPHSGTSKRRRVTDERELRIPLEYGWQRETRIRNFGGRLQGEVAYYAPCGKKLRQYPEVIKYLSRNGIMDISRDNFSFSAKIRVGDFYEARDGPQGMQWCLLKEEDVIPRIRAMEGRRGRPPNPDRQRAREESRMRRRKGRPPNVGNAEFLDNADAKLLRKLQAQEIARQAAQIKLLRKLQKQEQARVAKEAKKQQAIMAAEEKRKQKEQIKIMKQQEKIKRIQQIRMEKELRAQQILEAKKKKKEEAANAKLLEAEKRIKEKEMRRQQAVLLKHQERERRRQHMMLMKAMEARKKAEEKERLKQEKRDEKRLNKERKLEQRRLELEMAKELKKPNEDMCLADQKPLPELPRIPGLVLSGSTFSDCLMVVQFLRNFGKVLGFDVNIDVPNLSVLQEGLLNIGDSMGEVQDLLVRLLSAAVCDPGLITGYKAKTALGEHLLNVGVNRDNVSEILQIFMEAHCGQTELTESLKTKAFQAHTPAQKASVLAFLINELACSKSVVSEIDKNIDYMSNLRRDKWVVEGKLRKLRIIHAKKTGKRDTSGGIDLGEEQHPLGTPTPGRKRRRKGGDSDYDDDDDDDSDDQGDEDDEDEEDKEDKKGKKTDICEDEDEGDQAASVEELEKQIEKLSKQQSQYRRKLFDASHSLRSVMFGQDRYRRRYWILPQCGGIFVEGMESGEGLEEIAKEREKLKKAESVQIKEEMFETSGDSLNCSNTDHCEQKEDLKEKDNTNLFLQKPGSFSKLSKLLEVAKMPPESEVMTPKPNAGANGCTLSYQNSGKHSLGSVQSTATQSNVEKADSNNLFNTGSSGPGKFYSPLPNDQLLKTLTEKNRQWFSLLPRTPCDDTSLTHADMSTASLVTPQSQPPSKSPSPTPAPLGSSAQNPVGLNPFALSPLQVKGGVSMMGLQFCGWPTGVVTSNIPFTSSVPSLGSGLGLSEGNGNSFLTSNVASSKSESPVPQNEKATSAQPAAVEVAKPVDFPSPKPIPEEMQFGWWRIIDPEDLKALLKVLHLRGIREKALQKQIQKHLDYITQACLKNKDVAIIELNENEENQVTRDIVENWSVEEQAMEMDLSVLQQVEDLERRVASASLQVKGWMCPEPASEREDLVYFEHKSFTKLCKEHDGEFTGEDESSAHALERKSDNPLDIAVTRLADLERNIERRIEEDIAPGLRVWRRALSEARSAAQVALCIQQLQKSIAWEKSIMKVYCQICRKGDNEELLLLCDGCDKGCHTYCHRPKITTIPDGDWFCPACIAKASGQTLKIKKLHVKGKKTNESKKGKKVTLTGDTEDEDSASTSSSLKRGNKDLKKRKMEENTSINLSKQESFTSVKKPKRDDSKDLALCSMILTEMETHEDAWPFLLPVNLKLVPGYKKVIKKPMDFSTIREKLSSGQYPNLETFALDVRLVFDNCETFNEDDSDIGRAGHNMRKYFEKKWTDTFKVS
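AlphaScreen displacement: compounds (up to 110uM) incubated 30 min at room temperature with a preformed 50 nM BAZ2B/50 nM biotinylated H3K14Ac peptide complex in PBS pH 7.4 with Tween-20. Donor and acceptor beads at 10 ug/mL final added, 20 min light-protected before reading.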
* marks the source's active call; other numbers are inactive results; ? = inconclusive; / = no result given; [ ] = dose if it differs, or a comment. Calls come from the whole dose curve; as a rule, active = well fitted curve in the direction sought with a large enough effect; inconclusive = small, poorly fitted or top-dose-only effect, or another doubt; inactive = no such curve, though single readings can be large; an effect the other way counts as inactive or inconclusive. Potency is the fitted concentration of half-maximal effect.

SMILES	JMJD2A Tudor	Sfp inh	G9a block	HP1b chromo inh	L3MBTL1 block	BAZ2B inh
CCOC(=O)N1CCN(CCC(=O)Nc2ccc(OC)cc2OC)CC1	-19%	30%	13%[59 µM]	-2%	1%	5%
CC(C)C[C@@H](CN)NC(=O)c1nc[nH]c1C(=O)N[C@@H](CC(C)C)C(=O)CNC[C@H](C)NC(=O)c1nc[nH]c1C(=O)N[C@@H](CC(=O)O)C(=O)O	79µM*	/	/	54%	/	/
O=C(CCN1C(=O)/C(=C\c2ccccc2)SC1=S)NNC(=O)c1ccccc1O	-10%	-12%	8%	32%	/	-9%
CN(C)c1ccc(/C=C(/NC(=O)c2ccccc2)C(=O)N/N=C/c2ccc([N+](=O)[O-])c(O)c2)cc1	45µM*	-8%	?	?	32µM*	18µM*
COc1ccc(CCNC(=O)c2ccc(Cn3c(=O)c4ccccc4n(Cc4cccc(F)c4)c3=O)cc2)cc1OC	1%	/	3%[59 µM]	24%	/	-23%
O=[N+]([O-])c1ccc(/C=N/NS(=O)(=O)c2ccc(Cl)cc2)o1	?	-14%	3.5µM*	24%	10%	-38%
CC(C)(C)NC(=O)CN1C(=O)/C(=C/c2ccccc2)SC1=S	-10%	18%	16%[12.7 µM]	19%	?	-4%
O=C(O)c1ccc(N=Nc2c(O)ccc3ncccc23)cc1	7.9µM*	0%	10µM*	?	/	1.6µM*
Cc1nc2c(C(=O)NCCc3ccccc3Cl)c[nH]n2c(=O)c1Cl	-29%	1%	50µM*	14%	-5%	-22%
O=C(CSc1nnc(NC(=O)c2ccco2)s1)Nc1ccccc1Br	0%	1%	22%[59 µM]	23%	/	-16%
O=C(CNC(=O)c1nc[nH]c1C(=O)N1CCNCC1)OCc1ccccc1	50µM*	/	-38%[12.7 µM]	27%	7%	50µM*
COc1ccc2c(c1)-c1nc(/N=C/c3ccccc3O)sc1CC2	?	-19%	?	?	-9%	?
CN1CCN(C(=O)/C(=C/c2ccco2)NC(=O)c2ccccc2)CC1	-15%	11%	-22%	-26%	/	3%
CC(C)(C)NC(=O)C(OC(=O)c1cccs1)c1ccc(C#N)cc1 (stereo not given)	1%	3%	-5%[12.7 µM]	26%	14%	-10%
O=C(NCC(=O)N1CCCC1)c1ccc(Cl)cc1	-7%	23%	-6%	49%	/	-3%
O=C1/C(=C/c2ccccc2)SC(=S)N1CCCC(=O)N1CCCCC1CCO (stereo not given)	?	-17%	15%[0.0925 µM]	-7%	/	?
C/C(=N\Nc1ccc(Cl)c(C(=O)O)c1)c1cc2ccccc2o1	-28%	-14%	28µM*	12%	13%	?
Cc1ccc(N2CSC3=C(C#N)C(c4cccs4)CC(=O)N3C2)cc1 (stereo not given)	32µM*	1.4µM*	1.4µM*	?	/	?
COc1ccccc1OCCOc1ccc(/C=C2/C(=N)N3OC(C)=CC3=NC2=O)cc1OC	-36%	8%	71µM*	11%	0%	-26%
CCOC(=O)c1cc2c(ccn2C)n1CC(=O)N1CCC(Cc2ccccc2)CC1	35µM*	-15%	40µM*	?	?	25µM*
CCC(=O)NC(c1ccc(OC)c(OC)c1)c1cc(Cl)c2cccnc2c1O (stereo not given)	-24%	56µM*	/	41%	16%	40µM*
Nc1nc(SCC(=O)O)c2[nH]cnc2n1	-4%[57.1 µM]	/	/	9%[57 µM]	/	/
COc1ccc(NC(=S)NCCc2c(C)[nH]c3ccc(OC)cc23)cc1	?	6%	50µM*	-23%	/	/
Cc1ccc(Cl)cc1N1CCN(C(=O)c2c(C)oc3ncnc(N4CCOCC4)c23)CC1	-3%	/	-10%[59 µM]	21%	/	-1%[57.1 µM]
COc1ccc(O)c(C(=O)CC(=O)c2ccc(F)cc2)c1	?	2%	79µM*	?	/	?
SMILES	JMJD2A Tudor	Sfp inh	G9a block	HP1b chromo inh	L3MBTL1 block	BAZ2B inh
O=c1c2cn[nH]c2[nH]c(=S)n1-c1ccccc1Cl	-15%	56µM*	45µM*	30%	/	14%
O=[N+]([O-])c1cccc(/C=N/N=C\c2ccccc2)c1	-29%	18%	39%	34%	-2%	-37%
CCCCCCCCCCOC(=O)Cn1c(COc2ccccc2)[n+](C)c2ccccc21	-28%	40µM*	-12%	16%	/	-2%
COc1ccc(-c2nc(CS(=O)CC(=O)NCc3ccc(Cl)cc3)c(C)o2)cc1 (stereo not given)	-26%	10%	40µM*	6%	/	-29%
C[C@@H](C(=O)NCc1nc2ccccc2[nH]1)[C@@H]1C[C@@]1(C)[C@@H](NC(=O)OCc1ccccc1)c1ccccc1	/	18%	/	/	/	/
c1ccc2c(C[C@@H]3CNCCN3CC3CCCCC3)cccc2c1	?	/	16%[2.33 µM]	-2%	-7%	40µM*
COc1cc([N+](=O)[O-])cc(/C=N/NC(=O)c2ccc(C)nc2)c1O	?	5%	21%[59 µM]	16%	?	10µM*
CCc1ccc(C(=O)/C=C/c2cnn(C)c2C)s1	1%	20%	-3%[59 µM]	29%	-2%	-5%
CCn1c(SCC(=O)Nc2cc(OC)ccc2OC)nc2c(c1=O)SCC2	?	-1%	-28%	-19%	/	79µM*
O=c1c(C(c2ccc(Br)cc2)c2c(O)nc3n(c2=O)CCS3)c(O)nc2n1CCS2	-16%	17%	?	39%	5%	-16%
CCOC(=O)C1CCN(C(=O)c2oc3ccc(S(=O)(=O)N4CC(C)CC(C)C4)cc3c2C)CC1 (stereo not given)	-5%	-11%	14µM*	14%	-7%	-1%
CN1C(=O)/C(=C\c2ccc(N(C)C)cc2)OC1=S	25µM*	15%	77%	13%	19%	11%
CN=c1scc(-c2ccc(OC)cc2)n1/N=C(\C)c1cccnc1	50µM*	-21%	32µM*	45µM*	?	32µM*
CCCN(C(=O)c1cc2c(=O)oc3ccccc3c2s1)c1ccc(CC)cc1	-4%	/	-3%[59 µM]	33%	/	9%
CN(CC(=O)Nc1ccc(F)cc1F)S(=O)(=O)c1ccc(C(=O)N2CCOCC2)s1	-11%	/	9%[59 µM]	-2%	/	-2%
COc1ccccc1C(CCNCc1ccc(N(C)C)cc1)c1ccc(OC(C)C)cc1 (stereo not given)	13µM*	-18%	18%[2.33 µM]	?	/	10µM*
COc1cc(OC)cc(C(=O)N2CCN(Cc3ccccc3[N+](=O)[O-])CC2)c1	-6%[11.4 µM]	50µM*	7.9µM*	?	-7%	20µM*
CNCC(O)Cn1c2c(c3ccccc31)CCCC2 (stereo not given)	28µM*	12%	50µM*	-5%	-4%	?
CCOC(=O)c1sc(NC(=O)c2nc3nc(C)cc(C(F)F)n3n2)c(C(=O)OC)c1C	-7%	/	-3%[59 µM]	24%	/	2%
NC(=O)CSc1nnc(-c2ccccn2)n1Cc1ccco1	0%	1%	-34%	17%	-9%	-38%
COc1ccc(OCC(=O)NC(=S)N2CCCc3ccccc32)cc1	56µM*	56µM*	?	-26%	/	50µM*
